# Source: PubChem (National Center for Advancing Translational Sciences (NCATS))
# VDR inhibitor: blocks the human vitamin D receptor; AID 504847; 400,000 compounds, 0.93% hits; VDR-SRC2-3 peptide fluorescence polarization, 2 h; Potency, µM, for the others: max response, negative = inhibition, usual class: inhibitors; P11473; further: on the % scale 0 is the no-effect control and ±100 the full control effect
#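 Inhibition of the VDR/SRC2-3 peptide interaction is quantified by fluorescence polarization. Compounds (23 nl, pintool) incubate with the reagents for 2 hours at ambient room temperature.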
# G9a inh: G9a (human) methyltransferase inhibition | AID 504332 | G9a H3K9 monomethylation, AlphaScreen, 2 h | Q96KQ7 | 350,000 compounds, 8.8% hits | Potency, µM (highest dose often 102 µM), for inactives: top-dose activity, negative = inhibition, actives largely listed as inhibitors; further: on the % scale 0 is the no-effect control and ±100 the full control effect; nearly all actives have a fitted effect of over 75% in size
#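 G9a (20 nM) preincubated 15 min RT with compounds, then 500 nM biotinylated H3K9 peptide and 20 uM SAM added; 2 h RT reaction. Monomethyl-H3K9 product detected by AlphaScreen with anti-H3K9me1 antibody, streptavidin donor and anti-rabbit IgG acceptor beads.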
# HP1b binding inh: blocks HP1-beta chromodomain binding to methylated histone tails | 390,000 compounds, 0.56% hits | AlphaScreen HP1-beta / biotin-H3K9me3 peptide binding | Potency, µM (highest dose often 114 µM), without a hit: top-dose activity change, negative = inhibition, actives largely listed as inhibitors | P83916; further: nearly all actives have a fitted effect of over 70% in size
#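 Compound inhibition of the preformed complex between 50 nM HP1-beta and 50 nM biotinylated H3K9me3 peptide was read by AlphaScreen. Buffer was PBS pH 7.4 with 0.01% Tween-20. Incubations ran 30 min at room temperature, with 10 ug/mL donor/acceptor beads.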
# BAZ2B block: inhibitors of human BAZ2B bromodomain | Q9UIF8 | AlphaScreen BAZ2B-H3K14Ac peptide displacement | Potency, µM (highest dose often 114 µM), for inactives: at the top dose activity change, negative = inhibition, actives largely listed as inhibitors | 360,000 compounds, 4.4% hits | AID 504333; further: on the % scale 0 is the no-effect control and ±100 the full control effect; nearly all actives have a fitted effect of over 60% in size
#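 BAZ2B 50 nM plus b-H3(5-23)K14Ac 50 nM, PBS pH 7.4/0.01% Tween-20, 30 min RT; compound added (max 110 uM), 30 min RT; streptavidin donor/Ni-chelate acceptor beads 10 ug/mL final, 20 min dark; AlphaScreen read.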
# JMJD2A Tudor inh: JMJD2A Tudor domain (human) inhibition. AlphaScreen JMJD2A-Tudor / H3K4me3 peptide binding. Potency, µM (top dose mostly 114 µM), for inactives: top-dose activity change, negative = inhibition, usual class: inhibitors. 390,000 compounds, 4.4% hits. AID 504339; further: on the % scale 0 is the no-effect control and ±100 the full control effect; nearly all actives have a fitted effect of over 50% in size
# Target sequence (O75164 whole entry, looked up, the tested form may be a part): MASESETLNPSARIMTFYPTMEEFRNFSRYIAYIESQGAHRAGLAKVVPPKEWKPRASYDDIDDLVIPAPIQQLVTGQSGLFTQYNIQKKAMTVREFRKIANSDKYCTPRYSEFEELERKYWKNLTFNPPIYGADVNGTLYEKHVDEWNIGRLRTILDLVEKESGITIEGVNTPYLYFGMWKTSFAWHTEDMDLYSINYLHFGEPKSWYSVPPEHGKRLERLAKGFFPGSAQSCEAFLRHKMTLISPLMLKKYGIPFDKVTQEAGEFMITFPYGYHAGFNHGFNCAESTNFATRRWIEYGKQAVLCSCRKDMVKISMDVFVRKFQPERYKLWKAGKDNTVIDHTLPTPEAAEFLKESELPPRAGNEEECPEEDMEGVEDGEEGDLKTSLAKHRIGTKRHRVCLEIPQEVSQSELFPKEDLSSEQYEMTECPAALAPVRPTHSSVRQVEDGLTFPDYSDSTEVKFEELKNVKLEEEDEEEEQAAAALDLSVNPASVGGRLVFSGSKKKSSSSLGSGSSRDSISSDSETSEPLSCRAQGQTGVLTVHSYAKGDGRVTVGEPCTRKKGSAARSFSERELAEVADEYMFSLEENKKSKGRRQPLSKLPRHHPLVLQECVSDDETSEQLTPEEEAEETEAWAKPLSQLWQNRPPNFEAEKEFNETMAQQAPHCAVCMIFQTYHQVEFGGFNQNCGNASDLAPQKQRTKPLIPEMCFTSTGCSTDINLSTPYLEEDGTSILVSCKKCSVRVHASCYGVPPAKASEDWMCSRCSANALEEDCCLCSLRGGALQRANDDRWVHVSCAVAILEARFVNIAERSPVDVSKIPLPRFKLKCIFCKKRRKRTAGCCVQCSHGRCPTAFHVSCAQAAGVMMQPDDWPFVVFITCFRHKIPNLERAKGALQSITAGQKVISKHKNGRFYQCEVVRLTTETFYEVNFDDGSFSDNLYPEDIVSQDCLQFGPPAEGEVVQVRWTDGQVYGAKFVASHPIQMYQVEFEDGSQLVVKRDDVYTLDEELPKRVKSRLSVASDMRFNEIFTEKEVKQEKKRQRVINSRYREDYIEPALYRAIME
# PLK1 PBD inh: blocks phosphopeptide binding to human PLK1 polo-box domain; Plk1 PBD binding of FITC phosphopeptide, fluorescence polarization; Potency, µM, inactives show max response, negative = inhibition, hits mostly inhibitors; 360,000 compounds, 2.8% hits; further: series mostly up to about 57 µM; on the % scale 0 is the no-effect control and ±100 the full control effect; nearly all actives have a fitted effect of over 65% in size
# An asterisk follows results filed as active; ? = inconclusive; . = no result shown; [ ] = remark or other dose. In the library only some 11% were active in any assay of this set; here they are far more common. The call rests on the fitted dose curve; in most records, active means well fitted curve in the direction sought with a large enough effect; inconclusive means small, poorly fitted or top-dose-only effect, or another doubt; inactive means no such curve, though single readings can be large; an effect the other way counts as inactive or inconclusive. Potency means the concentration at half of the fitted maximal effect.
SMILES,VDR inhibitor,G9a inh,HP1b binding inh,BAZ2B block,JMJD2A Tudor inh,PLK1 PBD inh
Cc1ccc2nc(N(CCN(C)C)C(=O)c3cc(Cl)sc3Cl)sc2c1,-13%,?,11%,-37%,-20%,-3%
CC1CCN(CC(CS(=O)(=O)c2ccc([N+](=O)[O-])cc2)N2CCC(C)CC2)CC1 (stereo not drawn),?,.,21%,-2%,-13%[11.4 µM],?
CCC(=O)n1nc(-c2cccnc2)nc1NCc1cccs1,0%,?,12%,4%,-10%,-11%
COc1ccc(C(=S)N2CCN(C)CC2)cc1,-1%,-7%[12.7 µM],-8%,11%,2%,27µM*
CCc1ccc(-c2cc(C(F)(F)F)n3nc(C(=O)Nc4cnn(Cc5ccc(C)cc5)c4)cc3n2)s1,1%,-11%,38%,1%,-3%,-4%
Cc1cc(C(=O)CSc2n[nH]c(N)n2)c(C)n1C1CC1,-6%,.,-14%,-36%,-34%,-8%
N#C/C(=C\c1cccc([N+](=O)[O-])c1)C(=O)NCc1ccc(Cl)cc1,40µM*,50µM*,1%,?,?,?
CCn1nnc(-c2ccccc2NC(=O)c2cnccn2)n1,1%,.,27%,.,-7%,-8%
CC(C)C[C@@H](NC(=O)C1CCC(CNC(=O)[C@H](Cc2ccccc2)NC(=O)OC(C)(C)C)CC1)C(=O)O (stereo partly drawn),-4%,?,11%,2%,28µM*,2%
O=C1c2cccnc2C(=O)N1Cc1ccc(S(=O)(=O)NCc2ccco2)s1,14%,3%,33%,79µM*,-35%,-10%
O=C(O)c1ccc2nc(-c3ccccc3)c(-c3ccccc3)nc2c1,6%,12%[59 µM],28%,6%,-7%,-14%
COc1ccc(C(=O)Nc2cc(C(C)=O)c(C)oc2=O)cc1,3%,35µM*,47%,-20%,-6%,-4%
O=CNC1CCCc2c1[nH]c1ccc(Cl)cc21 (stereo not drawn),-2%,7.9µM*,-13%,?,56µM*,-4%
Cc1cccc(N2CCN(C(=O)NC(C)c3ccc(F)c(F)c3)CC2)c1C (stereo not drawn),2%,19%,16%,3%,-2%,5%
COc1cccc(/C=N/NC(=S)Nc2cccc(S(=O)(=O)N(C)C)c2)c1,79µM*,8.9µM*,?,?,?,8.4µM*
CCOC(=O)c1sc(NC(=O)CCN2CC(C)OC(C)C2)c(C(=O)OCC)c1C (stereo not drawn),.,45µM*,.,-9%,.,.
COc1ccc(N2CCN(C(=O)c3cccnc3SCc3cccc(Br)c3)CC2)cc1,-4%,13µM*,?,?,22µM*,0%
O=C(COc1cccc(Cl)c1)NNC(=S)Nc1ccccc1,?,7.1µM*,?,9%,-29%[57.1 µM],24µM*
CN(C)c1ccc(/C=C/c2cc[n+](C)cc2)cc1,-27%,10µM*,-27%,?,-20%,29%
O=C(NCc1ccccc1F)c1cccc(NC(=O)N2CCSc3ncccc32)c1,6%,-1%[59 µM],43%,-5%,4%,.
N#Cc1c(N)nc2c(c1-c1ccc(Br)s1)CCCC2,-10%,45%[59 µM],49%,0%,-6%,0%
O=C(Cc1n[nH]c(=O)[nH]c1=O)N/N=C/c1ccccc1O,-4%,7%[59 µM],18%,-3%,3%,-1%
Cc1cccc(N2CCN(C(=O)Cn3sc4nc(C)cc(C)c4c3=O)CC2C)c1 (stereo not drawn),16µM*,1.3µM*,8.9µM*,?,3.2µM*,1.7µM*
COC(=O)c1c(-c2ccc(S(C)(=O)=O)cc2)sc2ccc(OC)cc12,-12%,.,11%,.,45µM*,21µM*
COc1ccc(S(=O)(=O)NC2(C(F)(F)F)NC(=O)N(CCc3ccccc3)C2=O)cc1 (stereo not drawn),-6%,45µM*,35%,-13%,0%,-8%
SMILES,VDR inhibitor,G9a inh,HP1b binding inh,BAZ2B block,JMJD2A Tudor inh,PLK1 PBD inh
Cc1ccc(C)c(/C=C/C(=O)c2ccccc(=O)c2O)c1,45µM*,45µM*,-26%,56µM*,?,?
O=C1Nc2ccccc2C1=Nc1ccccc1-c1ccccc1,?,.,6%,.,?,0%
CCC(=O)/C=C1\Sc2ccc(OC)cc2N1CC,?,50µM*,26%,2%,-15%,?
CCOC(=O)c1ccc(S(=O)(=O)NNC(=O)c2cccc(N(C)C)c2)cc1,-13%,11µM*,10%,.,-19%,-12%
Cn1cccc1-c1nc2ccc(NC(=O)c3ccco3)cc2[nH]1,-7%,?,?,50µM*,?,1%
O=[S+]([O-])(c1ccc2c(c1)OCCO2)N1CCN([S+](=O)([O-])c2c(F)cc(F)cc2Br)CC1,.,.,.,.,-24%,.
Cc1ccc(NC(=O)Cc2nn(C)c(=O)c3ccccc23)cc1F,?,8%[59 µM],-6%,-1%,35µM*,3µM*
N#Cc1ccc(C(=O)OCC(=O)Nc2ccc(N3CCOCC3)cc2)cc1,-13%,10µM*,25%,.,-7%,-6%
Cc1cccc(N2C(=O)/C(=C\c3ccc(OC(F)F)cc3)c3ccccc3C2=O)c1,35µM*,-14%[59 µM],-20%,?,?,2.4µM*
CCOC(=O)C1=NNC(C(=O)c2ccc(OC)cc2)C1c1ccccc1 (stereo not drawn),9%,56µM*,23%,-3%,-12%,-1%
CC(C)(C)NC(=O)C(c1ccc(O)cc1)N(C(=O)Cn1nnc(-c2ccc(F)cc2)n1)c1ccccc1F (stereo not drawn),3%,.,46%,-16%,-26%,-5%
CCOC(=O)c1ccc(NC(=O)CCN2C(=O)C3CC=CCC3C2=O)cc1 (stereo not drawn),8%,-5%[0.501 µM],33%,-10%,-6%,1%
CC(C)(C)c1c(Cl)c(O)c(-c2ccccc2)c(=O)n1-c1ccccc1,12%,.,?,18µM*,50µM*,-21%
C=CCNc1oc(-c2ccc(-c3ccccc3)cc2)nc1C#N,?,.,18%,.,79µM*,.
COc1ccc(Br)cc1/C=N/NC(=O)c1cc(Br)ccc1O,.,40µM*,.,56µM*,.,.
COc1ccc(CNc2ncncc2-c2ccc(N(C)C)cc2)c(OC)c1,?,-1%[0.501 µM],.,.,.,.
CCCN1CCCC(c2cccc(S(C)(=O)=O)c2)C1 (stereo not drawn),11%,.,.,.,.,.
CC(C)(C)c1ccc(C(=O)N2CCN(S(=O)(=O)c3ccc(Br)s3)CC2)cc1,-4%,29%[12.7 µM],29%,-24%,-21%,-2%
COc1cc(OC)cc(C(=O)Nc2cccc(NC(=O)c3ccccc3)c2)c1,6%,19%,?,-5%,-27%,1%
